Data from PubChem BioAssay (NCATS).
A number with no mark means an inactive call. Results filed as inconclusive are left out. Activity calls are given as the source filed them. The call rests on the fitted dose curve; in most records, active means well fitted curve in the direction sought with a large enough effect; inconclusive means small, poorly fitted or top-dose-only effect, or another doubt; inactive means no such curve, though single readings can be large; an effect the other way counts as inactive or inconclusive.

Molecular target: Cytochrome P450 2C19 (Homo sapiens) (UniProt P33261)
Experiment: qHTS Assay for Inhibitors and Substrates of Cytochrome P450 2C19 (AID 899); further: nearly all actives have a fitted effect of over 60% in size; further: potency means the concentration at half of the fitted maximal effect; on activity, negative = inhibition: on the % scale 0 is the no-effect control and ±100 the full control effect
Details: recombinant CYP2C19, luciferin-H EGE luminescence; series mostly up to 11.4 µM; activity, negative = inhibition: at the top concentration
Method in brief: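 Luminescent read-out of luciferin formed from Luciferin-H EGE (10uM, equal to KM). Enzyme 5nM in 50mM KPO4; compound added, 10 min at 37C, then NADPH regenerating system for 60 min at 37C. Full inhibition defined by 57uM ketoconazole.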

Cytochrome P450 2C19 (Homo sapiens), sequence (P33261 whole entry, looked up): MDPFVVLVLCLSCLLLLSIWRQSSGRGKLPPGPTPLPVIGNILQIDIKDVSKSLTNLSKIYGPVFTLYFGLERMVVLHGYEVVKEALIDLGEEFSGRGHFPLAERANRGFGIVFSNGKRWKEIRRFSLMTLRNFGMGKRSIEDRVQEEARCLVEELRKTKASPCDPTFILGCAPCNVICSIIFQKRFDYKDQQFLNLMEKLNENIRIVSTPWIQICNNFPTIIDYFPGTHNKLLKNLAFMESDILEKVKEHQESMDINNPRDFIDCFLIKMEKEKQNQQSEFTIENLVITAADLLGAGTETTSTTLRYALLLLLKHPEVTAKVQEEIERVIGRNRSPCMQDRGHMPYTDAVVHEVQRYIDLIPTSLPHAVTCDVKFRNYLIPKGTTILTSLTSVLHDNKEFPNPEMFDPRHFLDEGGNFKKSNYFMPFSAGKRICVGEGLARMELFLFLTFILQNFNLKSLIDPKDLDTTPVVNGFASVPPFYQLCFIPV

| SMILES | activity, negative = inhibition | Potency |
| --- | --- | --- |
| O=C1[C@H]2[C@H]3[C@H](O)[C@H](O)C/C(=N/OC[C@@H](O)COCc4ccco4)[C@@H]3CC[C@@H]2C(=O)N1C[C@@H]1CCCO1 | 13.1% |  |
| O=C1[C@H]2[C@H]3[C@H](O)[C@H](O)C/C(=N/OCc4ccccc4)[C@H]3CC[C@@H]2C(=O)N1C[C@@H]1CCCO1 | 50.6% |  |
| CO[C@@H]1COC(=O)[C@@H](CCSC)NC(=O)C/C=C\[C@@H](C)COC(=O)[C@H](C)NC(=O)C/C=C\[C@H]1C | 62.1% |  |
| C#CCCCO/N=C1/C[C@@H](O)[C@@H](O)[C@@H]2[C@@H]3C(=O)N(Cc4ccccc4)C(=O)[C@H]3CC[C@@H]12 | 46.4% |  |
| CC(=O)OC[C@H]1O[C@@H](O/N=C2/[C@H]3O[C@@H]3[C@@H](O)[C@H]3[C@H]2CCn2c(=O)n(-c4ccccc4)c(=O)n23)[C@H](OC(C)=O)[C@@H](OC(C)=O)[C@@H]1OC(C)=O | 55.9% |  |
| C=CC1=C[C@@H](O)C2OC2C12OCCCO2 (stereo not given in full) | 33.8% |  |
| COC(=O)[C@H](Cc1ccccc1)NC(=O)[C@@H](C)CO |  | 1.26 µM (active) |
| CO[C@@H]1COC(=O)[C@H]2CCCN2C(=O)C/C=C\[C@@H](C)[C@H](OC)COC(=O)[C@H]2CCCN2C(=O)C/C=C\[C@H]1C | 67.2% |  |
| CC(C)=CCC/C(C)=C/CO/N=C1/C[C@@H](O)[C@@H](O)[C@@H]2[C@@H]3C(=O)N(Cc4ccccc4)C(=O)[C@H]3CC[C@@H]12 | 62.5% |  |
| CC(=O)OC[C@@H]1O[C@H](C/C=N\O[C@@H](C)c2cn([C@H]3COC[C@H]3O)nn2)C=C[C@@H]1OC(C)=O | 69.6% |  |
| C/C(CCN1CCc2nc(-c3ccccc3)c(-c3ccccc3)cc2C1)=N\OC[C@@H](C)[C@H](OCc1ccccc1)C(C)C |  | 1.58 µM (active) |
| CO/N=C\[C@@H](NS(=O)(=O)c1ccc(C)cc1)[C@H](C)/C=C\CC(=O)OC |  | 3.16 µM (active) |
| CC(C)=NO[C@@H](C)c1cn([C@@H]2COC[C@@H]2O)nn1 | 47.6% |  |
| CO[C@@H]1COC(=O)[C@H](C)NC(=O)C/C=C\[C@@H](C)[C@@H](NS(=O)(=O)c2ccc(C)cc2)COC(=O)C/C=C\[C@@H]1C | 71% |  |
| CO[C@@H]1COC(=O)[C@H]2CCCN2C(=O)[C@@H](C)COC(=O)CCC[C@H]1C | 48% |  |
| COC(=O)C/C=C\[C@@H](C)[C@@H](/C=N\O[C@@H](C)c1cn([C@H]2COC[C@H]2O)nn1)OC | 50.1% |  |
| C[C@H]1COC(=O)[C@H]2CCCN2C(=O)[C@@H](C)COC(=O)[C@H](Cc2ccccc2)NC1=O | 54.5% |  |
| CO[C@@H]1COC(=O)C/C=C\[C@H](C)COC(=O)[C@H](Cc2ccccc2)NC(=O)C/C=C\[C@H]1C |  | 2.51 µM (active) |
| O=C1C[C@H](c2ccccc2)[C@@H](c2ccc(Br)cc2)O1 |  | 0.398 µM (active) |
| CO[C@@H]1COC(=O)[C@H](Cc2ccccc2)NC(=O)C/C=C\[C@@H](C)[C@H](OC)COC(=O)[C@@H](C)NC(=O)C/C=C\[C@H]1C | 51.2% |  |
| CCN1C(=O)[C@@H]2[C@H]3C(=CC[C@@H]2C1=O)C1(OCCCO1)[C@H]1O[C@@H]1[C@H]3O |  | 1.58 µM (active) |
| Cc1ccc(S(=O)(=O)N[C@H]2COC(=O)C/C=C\[C@@H](C)[C@H](NS(=O)(=O)c3ccc(C)cc3)COC(=O)[C@H](C)NC(=O)C/C=C\[C@H]2C)cc1 | 50.6% |  |
| C[C@@H]1/C=C\CC(=O)OC[C@H](C)C(=O)N[C@@H](C)C(=O)OC1 | 64% |  |
| COc1ccc(O[C@H]2C=C[C@@H](c3ccccc3)O[C@@H]2CO/N=C(\C)CCN2CCc3nc(-c4ccccc4)c(-c4ccccc4)cc3C2)cc1 |  | 0.251 µM (active) |

System: not listed separately
Experiment: Confirmation and Secondary Assay for Modulators of Hemoglobin Beta Chain Splicing at IVS2 654 locus (AID 910);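 further: HeLa cells stably carrying EGFP split by mutant beta-globin IVS2-654 intron; % of control where 0% means no effect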
Details: HeLa EGFP-654 splicing reporter, GFP fluorescence, 48 h; series mostly up to 46.1 µM; activation (splicing correction): at the top concentration
Method in brief: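 HeLa cells stably expressing EGFP interrupted by β-globin IVS2-654 intron, seeded overnight in Opti-MEM/2% FCS, then treated 2 days at 37 °C. Restored splicing read as total peak GFP intensity per well by laser scanning cytometry (488 nm excitation, 500–520 nm emission); 500 nM antisense PNA as control.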

| SMILES | activation (splicing correction) |
| --- | --- |
| C=C1c2c(Cl)ccc(O)c2C(O)=C2C(=O)[C@]3(O)C(O)=C(C(N)=O)C(=O)C(N(C)C)C3C(O)C12 (stereo not given in full) | -7.93% |
| CNC(C)C1CC[C@H](N)[C@@H](OC2C(N)C[C@H](N)[C@@H](OC3OC[C@](C)(O)C(NC)[C@H]3O)C2O)O1 (stereo not given in full) | 3.34% |
| Nc1ncn(C2OC(CO)C(O)C2O)c(=O)n1 (stereo not given) | -5.89% |
| CC(=O)OC1CCC2(C)C3=C(CCC2C1(C)C)[C@@]1(C)CCC(C(C)CCC=C(C)C)[C@@]1(C)CC3 (stereo not given in full) | 2.59% |
| CC1CC2C3CC(F)C4=CC(=O)C=C[C@@]4(C)[C@@]3(F)C(O)C[C@]2(C)[C@]1(O)C(=O)COC(=O)C(C)(C)C (stereo not given in full) | -1.46% |
| COc1cc2c(cc1OC)C1C(=O)c3c(cc4c(c3O)C=CC(C)(C)O4)OC1CO2 (stereo not given) | -2.22% [at 38.3 µM] |
| CC(=O)N1CCN(c2ccc(OCC3CO[C@@](Cn4ccnc4)(c4ccc(Cl)cc4Cl)O3)cc2)CC1 (stereo not given in full) | -4.91% |
| COc1cc2c(c(OC)c1OC)-c1ccc(OC)c(=O)cc1C(NC(C)=O)CC2 (stereo not given) | -7.01% |
| CC(CCC(=O)O)C1CCC2C3CC[C@H]4CC(O)CC[C@@]4(C)C3CC[C@@]12C (stereo not given in full) | -6.74% |
| COC(=O)C1C(O)CC[C@H]2CN3CCc4c([nH]c5ccccc45)C3C[C@H]12 (stereo not given in full) | -1.68% [at 38.3 µM] |
| CN1C2CC(OC(=O)C(CO)c3ccccc3)C[C@@H]1[C@H]1OC21 (stereo not given in full) | 3.6% |
| CC(C)CC1C(=O)N2CCCC2C2(O)O[C@@](NC(=O)C3C=C4c5cccc6[nH]c(Br)c(c56)CC4N(C)C3)(C(C)C)C(=O)N12 (stereo not given in full) | -8.85% |
| COc1cc2c(cc1OC)C1C(=O)c3c(O)cc4c(c3OC1CO2)C=CC(C)(C)O4 (stereo not given) | -7.82% |
| CC(C)(C)NCC(O)COc1cccc2c1CC(O)C(O)C2 (stereo not given) | -2.52% |
| CC1CC[C@@]2(C(=O)O)CC[C@]3(C)C(=CCC4[C@@]5(C)CCC(O)C(C)(C)C5CC[C@@]43C)C2C1C (stereo not given in full) | -1.02% [at 38.3 µM] |
| CC(=O)[C@]1(O)CCC2C3CC(C)C4=CC(=O)C=CC4(C)[C@@]3(F)C(O)C[C@]21C (stereo not given in full) | -1.29% |
